Measurements published in PubChem BioAssay AID493169 (National Center for Advancing Translational Sciences (NCATS), 2011).
Records with an inconclusive call do not appear. The source made the active and inactive calls. Calls come from the whole dose curve; as a rule, active = well fitted inhibition curve with a large enough effect; inconclusive = small, poorly fitted or top-dose-only effect; inactive = flat fitted curve, though single readings scatter.

test: CHOP2 Reporter Counterscreen Assay for Inhibitors of Ubiquitin-specific Protease USP2a; conditions: purified enterokinase, fluorogenic substrate, 485/531 nm; series mostly up to 38.3 µM; activity change, negative = inhibition: at the top concentration;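 note: activated enterokinase alone at 50 pM in a cell-free format rather than USP2a or CHOP2; nearly all actives have a fitted effect of over 55% in size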
Method in brief: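 Fluorescence (485/531 nm) read 10 min after adding 25nM reporter substrate to 50 pM activated EK preincubated 30 min RT with compound; Tris pH 8.0/CaCl2/CHAPS buffer. Data normalized to buffer-alone inhibition; concentration-response curves fitted.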
% is set by controls: 0 for no effect and ±100 for the full control effect; potency is the fitted concentration of half-maximal effect.

SMILES | activity change, negative = inhibition | Potency
O=C(Oc1ccccc1C(=O)Nc1ccccc1)c1ccccc1Br | -2.06% (inactive) | –
O=C(Nc1nc(-c2ccco2)c(-c2ccco2)s1)c1ccc(F)cc1F | – | 10 µM (active)
Cc1ccc(/C=C2/SC(=S)N(c3ccc(S(=O)(=O)Nc4nccs4)cc3)C2=O)cc1 | – | 12.6 µM (active)
CCC(C)(C)n1nnnc1C(c1ccc(C)cc1)N1CCCC1 (stereo not given) | 0.491% (inactive) | –
CC(C)N(C(=O)c1sc2cc([N+](=O)[O-])ccc2c1Cl)C(C)C | 11% (inactive) | –
Cc1ccc(-c2c(C#N)c(N)nc3c2CCCCC3)o1 | 1.52% (inactive) | –
Cc1ccc2[nH]c3c(c2c1)CN(C(=O)CN1CCSCC1)CC3 | 13.7% (inactive) | –
COc1ccc(-c2nc(C#N)c(NCC3CCCO3)o2)cc1OC (stereo not given) | -2.04% (inactive) | –
CCOC(=O)c1c(C)c(C(=O)O)n(C)c1C | 2.01% (inactive) | –
Cc1nc2cc3ccccc3cc2c(=O)[nH]1 | -3.45% (inactive) | –
N=C1C(c2nc3ccccc3c(=O)[nH]2)=C(O)CN1CCc1ccccc1 | 0.564% (inactive) | –
COc1ccc(-n2c(=S)[nH]c3cc(C(=O)NCc4ccc(F)cc4)ccc3c2=O)c(OC)c1 | -1.81% (inactive) | –
COc1ccc(/C=C2\SC(=S)N(NS(=O)(=O)c3ccc(C)cc3)C2=O)c(OC)c1 | -25.7% (inactive) | –
CCCCCCCCCCOC(=O)Cn1c(COc2cccc(C)c2)[n+](C)c2ccccc21 | – | 10 µM (active)
CC[n+]1c(/C=C/N(C)c2ccccc2)n(-c2ccccc2)c2ccc(-c3nc4ccccc4s3)cc21 | – | 10 µM (active)
CCC(C(=O)Nc1nnc(-c2ccco2)s1)c1ccccc1 (stereo not given) | 4.66% (inactive) | –
CCOc1ccc(S(=O)(=O)N(CC(=O)O)c2ccccc2)cc1 | 2.04% (inactive) | –
O=C(COC(=O)c1cc(-c2ccc(Cl)s2)nc2ccccc12)NCc1ccco1 | – | 10 µM (active)
COC(=O)c1ccc(CSc2ncnc3ccccc23)o1 | 4.44% (inactive) | –
CN1CCN(CCCCOc2ccc(F)cc2)CC1 | 0.243% (inactive) | –

SMILES | activity change, negative = inhibition | Potency
COc1ccc2cc(CN(C(=O)Nc3ccccc3)C3CCCC3)c(=O)[nH]c2c1 | -1.45% (inactive) | –
Oc1ccccc1/C=N/Nc1ncc(Br)cn1 | -2.82% (inactive) | –
C#CCOCCOCCOCCNc1nc(N2CCN(C(=O)CCCCCCCCCCNC(=O)[C@@H](CCSC)n3cc(CCO)nn3)CC2)nc(N2CCN(C(=O)CCCCCCCCCCNC(=O)[C@H](CCCN=C(N)N)n3cc(C[C@@H](C)CC)nn3)CC2)n1 | – | 2.51 µM (active)
O=C1CCCc2nc(N3CCN(c4ccccc4)CC3)ncc21 | 3.25% (inactive) | –
CC(=O)c1c(N2CCCC2)[nH]c(-c2ccccc2)nc1=S | 0.802% (inactive) | –
COc1ccccc1C(=O)N1CCN=C1SC | 5.64% (inactive) | –
Cc1ccc(OCC(=O)Nc2ccc(N3CCCC3)cc2)cc1C | – | 10 µM (active)
O=C(CSc1ccc2nnc(-c3cccc(F)c3)n2n1)N1CCCc2ccccc21 | -4.68% (inactive) | –
COCCn1c(CN(Cc2ccccc2)Cc2ccccc2)nc2c1c(=O)n(C)c(=O)n2C | 3.98% (inactive) | –
CCOC(=O)COc1c(OC)cc(Cl)cc1C1Nc2ccccc2C(=O)N1c1ccccc1 (stereo not given) | -2.56% (inactive) | –
CCOC(=O)Nc1ccc(S(=O)(=O)Nc2cc(C)nc(C)n2)cc1 | 1.95% (inactive) | –
O=C(O)c1cccc(S(=O)(=O)NNc2ccccc2C(F)(F)F)c1 | -1.31% (inactive) | –
CCn1c(COc2ccc(C)cc2)nnc1SCC(=O)Nc1ccc2c(c1)OCCO2 | 0.498% (inactive) | –
Cc1ccc(Cn2nnc3c(=O)[nH]c(C4CCN(S(=O)(=O)Cc5ccccc5)CC4)nc32)cc1 | 3.17% (inactive) | –
O=C(Cc1cccs1)Nc1ccc(S(=O)(=O)N2CCCCC2)cc1 | – | 7.94 µM (active)
CCN=C1SC(C(=O)Nc2cccc(OCC)c2)CC(=O)N1CC (stereo not given) | 0.255% (inactive) | –
Cc1ccc(NC(=O)c2cc(-c3ccco3)nc3ccccc23)cc1S(=O)(=O)N1CCOCC1 | – | 7.08 µM (active)
O=C(OCc1ccccc1)C1CCCN1C(=O)c1cccs1 (stereo not given) | 8.05% (inactive) | –
CC(C)(C)C1CCc2nc(NC(=O)Cc3cn4ccsc4n3)sc2C1 (stereo not given) | -4.53% (inactive) | –
Cc1ccc(C)n1NC(=O)c1ccccc1O | -12.6% (inactive) | –
